Records with an inconclusive call do not appear. Some structures have more than one record in an assay (separate samples or runs), and their calls can disagree. Activity calls are given as the source filed them. Rule for the calls: active = hit-call score of the fitted dose curve at least 0.9, where 1 is the maximum; inconclusive = response in the unintended direction; inactive = score below 0.9.

This assay has as its system zebrafish Estrogen Receptor (ESR2B), gene 317733. In words: ATG_zfER2b_XSP1: Attagene TRANS-FACTORIAL Multi-Species (XSP1) HepG2 Assay for zebrafish Estrogen Receptor (ESR2B) (AID 2283773). As for the experimental part:
ATG_XSP1_multi-species_TRANS is a cell-based, multiplexed assay created by modifying the existing Attagene TRANS-FACTORIAL system to include a panel of nuclear receptors from some or all the following species: human (Homo sapiens), mouse (Mus musculus), frog (Xenopus laevis), zebrafish (Danio rerio), chicken (Gallus gallus), and turtle (Chrysemys picta). The ECOTOX-FACTORIAL format uses HepG2, a human liver cell line, with measurements taken at 24 hours after chemical dosing in a 24-well plate. Xsp1 included 3 nM 6-alpha-fluorotestosterone to partially stimulate the androgen receptor.ATG_zfER2b_XSP1 is one of 29 assay components measured or calculated from the ATG_XSP1_multi-species_TRANS assay. It is designed to make measurements of mRNA induction, a form of inducible reporter, as detected with fluorescence intensity signals by Reverse transcription polymerase chain reaction (RT-PCR) and Capillary electrophoresis technology.The assay endpoint ATG_zfER2b_XSP1 was analyzed in the positive analysis fitting direction relative to DMSO as the negative control and baseline of activity. Using a type of inducible reporter, measures of mRNA for gain-of-signal activity can be used to understand the reporter gene at the transcription factor-level as they relate to the gene ER. Furthermore, this assay endpoint can be referred to as a primary readout, because this assay has produced multiple assay endpoints where this one serves a reporter gene function. To generalize the intended target to other relatable targets, this assay endpoint is annotated to the nuclear receptor intended target family, where the subfamily is steroidal.
Human liver HepG2 cells are transiently transfected with multiple reporter transcription units (MRTUs) in 6-well plates using FuGene 6 reagent (Roche; 3 ml FuGene/1 mg DNA). The MRTU constructs are regulated by a cis-regulating element (promoter). […] A major difference between the CIS and TRANS system is that in CIS activities of endogenous TFs are measured, whereas the TRANS assay evaluates changes in activities of exogenous, chimeric NR-Gal4 proteins. […] At the end of 24 hour incubation, total RNA was isolated using TriZol reagent (Invitrogen). The isolated RNA is then reverse-transcribed using oligo(dT) primer and Mo-MLV reverse transcriptase (Invitrogen) with DNAse I (Ambion) treatment for 30 min. The one-tenth of the produced cDNA was amplified by PCR using Taq DNA polymerase (Invitrogen) and two reporter sequence-specific primers. The PCR products were fluorescently labeled by primer extension with 6-arboxyfluorescein (6-FAM) 5'-labeled reporter sequence-specific primer (2 min at 95 C, 20 s at 68 C and 10 min at 72 C) and these products were digested with 5U of HpaI (New England Biolabs) for 2h at 37 C. The fragments were purified using Qiaquick PCR columns (Qiagen), analyzed on an ABI 3130xL genetic analyzer (Applied Biosystems) with peak positions identified by using a set of X-rhodamine (ROX)-labeled MapMarker1000 molecular weight standards (BioVentures). The raw capillary electrophoresis data was processed using Attagraph software (Attagene).
For `CCCCC(CC)CN1C(=O)C2C3C=CC(C3)C2C1=O` (stereo unspecified), the AC50 was 27.4 µM (active).
With `CC(C)CCCCCCc1ccc(O)cc1`, the AC50 was 0.571 µM (active).
Take `CC(C)(c1ccc(O)cc1)c1ccc(O)cc1`: the AC50 is 0.811 µM (active).
For the compound `C#C[C@]1(O)CC[C@H]2[C@@H]3CCC4=CC(=O)CC[C@@H]4[C@H]3CC[C@@]21CC`, the AC50 is 0.451 µM (active) and the outcome was inactive.
Take `Oc1ccc(C(c2ccc(O)cc2)C(Cl)(Cl)Cl)cc1`: the AC50 is 0.131 µM (active).
Take `C=CCOC(Cn1ccnc1)c1ccc(Cl)cc1Cl` (stereo unspecified): the AC50 was 20.5 µM (active).
The same measure, in the same setting: the same measure for `CCCCC(CC)COC(=O)c1ccccc1C(=O)O` (stereo unspecified): 62.5 µM (active); for `CC1(C)C(C=C(Cl)Cl)C1C(=O)OCc1cccc(Oc2ccccc2)c1` (stereo unspecified): 19.8 µM (active); for `O=C(c1ccc(O)cc1O)c1ccc(O)cc1O`: 0.94 µM (active).
Take `CC(=O)S[C@@H]1CC2=CC(=O)CC[C@]2(C)[C@H]2CC[C@@]3(C)[C@@H](CC[C@@]34CCC(=O)O4)[C@H]12`: the AC50 was 82.2 µM (active).

These data come from PubChem BioAssay (EPA / NIEHS).
